A selection: hits, their analogues and other compounds. The true share with any hit is near 10%.
Six1-Eya2 blk = qHTS Assay for Inhibitors of the Six1/Eya2 Interaction. activity change, % (concentration not given with the values). 360,000 tested, 0.56% active. AlphaScreen GST-Six1/His-Eya2 binding, biochemical; hits give low values. Homeobox protein SIX1 (Homo sapiens) + Protein phosphatase EYA2 (Homo sapiens), …; in the data active = activity change below about -65%; inconclusive = mostly about -30% to -63%; also: % is scaled to controls: 0 for no effect and ±100 for the full control effect
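GST-Six1 + His-Eya2 (5X stock: 250/500 nM); Tris pH 8.0, 300 mM NaCl, 0.05% BSA, 0.02% Tween 20; GSH donor/Ni acceptor beads; 1 h 37 °C dark; AlphaScreen readout.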
G9a block = qHTS Assay for Inhibitors of Histone Lysine Methyltransferase G9a | Histone-lysine N-methyltransferase EHMT2 (Homo sapiens), Q96KQ7 | G9a H3K9 monomethylation, AlphaScreen, 2 h | Potency, µM (series often up to 102 µM), for the others: top-dose activity, negative = inhibition, usual class: inhibitors | 350,000 tested, 8.8% active | AID 504332, 2011; also: potency is read from the fitted curve at half-maximal effect; % is scaled to controls: 0 for no effect and ±100 for the full control effect; nearly all actives have a fitted effect of over 75% in size
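Chemiluminescent proximity detection of H3K9 monomethylation, read after 10 min bead incubation in the dark. Reaction: 20 nM G9a, 500 nM biotin-H3K9 peptide, 20 uM SAM cofactor, 2 h, room temperature, following 15 min enzyme-compound preincubation.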
JMJD2A Tudor = qHTS Assay for Inhibitors of JMJD2A-Tudor Domain | Lysine-specific demethylase 4A (Homo sapiens), O75164 | AlphaScreen JMJD2A-Tudor / H3K4me3 peptide binding | Potency, µM (doses to about 114 µM), inactives show at the highest dose activity change, negative = inhibition, most hits filed as inhibitors | 390,000 tested, 4.4% active; also: potency is read from the fitted curve at half-maximal effect; % is scaled to controls: 0 for no effect and ±100 for the full control effect; nearly all actives have a fitted effect of over 50% in size
HP1b chromo inh = HTS for Inhibitors of HP1-beta Chromodomain Interactions with Methylated Histone Tails; Chromobox protein homolog 1 (Homo sapiens), P83916; AlphaScreen HP1-beta / biotin-H3K9me3 peptide binding; Potency, µM (highest dose often 114 µM), without a hit: at the highest dose activity change, negative = inhibition, most hits filed as inhibitors; 390,000 tested, 0.56% active; also: potency is read from the fitted curve at half-maximal effect; nearly all actives have a fitted effect of over 70% in size
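Compound inhibition of the preformed complex between 50 nM HP1-beta and 50 nM biotinylated H3K9me3 peptide was read by AlphaScreen. Buffer was PBS pH 7.4 with 0.01% Tween-20. Incubations ran 30 min at room temperature, with 10 ug/mL donor/acceptor beads.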
BAZ2B block = qHTS Assay for Inhibitors of BAZ2B; Bromodomain adjacent to zinc finger domain protein 2B (Homo sapiens), Q9UIF8; AlphaScreen BAZ2B-H3K14Ac peptide displacement; Potency, µM (top dose mostly 114 µM), for the others: at the highest dose activity change, negative = inhibition, hits mostly inhibitors; 360,000 tested, 4.4% active; AID 504333, 2011; also: potency is read from the fitted curve at half-maximal effect; % is scaled to controls: 0 for no effect and ±100 for the full control effect; nearly all actives have a fitted effect of over 60% in size
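Inhibition is scored as reduced AlphaScreen emission. The BAZ2B/b-H3(5-23)K14Ac complex (50 nM each) in PBS pH 7.4, 0.01% Tween-20 meets compound (up to 110 uM) for 30 min at RT before bead addition.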
CtBP-E1A blk = qHTS Assay for Inhibitors of the CtBP/E1A Interaction; AlphaScreen GST-E1A/His-CtBP binding, 1536-well; hits give low values; activity change, % (test concentration not listed); 340,000 tested, 0.49% active; AID 651724, 2012; in the data active = activity change below about -65%; inconclusive = mostly about -30% to -63%; also: % is scaled to controls: 0 for no effect and ±100 for the full control effect
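AlphaScreen with 125 nM GST-E1A and 125 nM His-CtBP (5X stocks) in Tris pH 8.0, 300 mM NaCl, BSA, Tween 20, TCEP. Compounds preincubated 2 h at 37 deg C, then glutathione donor/nickel acceptor beads added for 1 h at 37 deg C in dark.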
* hit, by the source's call; ? = inconclusive; . = no result shown; [ ] = dose if it differs, or a comment. Unless noted, calls follow the shape of the dose curve; as a rule, active = well fitted inhibition curve with a large enough effect; inconclusive = small, poorly fitted or top-dose-only effect; inactive = no such curve, though single readings can be large or run the other way.

SMILES	Six1-Eya2 blk	G9a block	JMJD2A Tudor	HP1b chromo inh	BAZ2B block	CtBP-E1A blk
CCCn1c(SCC(=O)NNC(=O)c2ccc(OC)cc2)nnc1C(C)C	4	?	-19%	3%	4%	16
O=C(O)CCC(=O)Nc1sc2c(c1C(=O)Nc1cccc3ccccc13)CCCCC2	-9	22µM*	?	-5%	?	7
CN(C)S(=O)(=O)c1cccc(NC(=O)CSc2nc3ccccc3n2-c2ccccc2)c1	-9	79µM*	-25%	-1%	-7%	-20
CCOC(=O)C1=C(C)OC(N)=C(C#N)C1c1cc2cc(C)ccc2nc1N1CCCCC1 (centres undefined)	-1	10µM*	-3%	53%	-12%	-6
CC(=O)c1cccc(NC(=O)CSC(=O)c2ccccc2)c1	-2	20µM*	5%	47%	5%	-5
CCn1cc(C(=O)N(C)Cc2ccccc2)c(=O)c2cc(S(=O)(=O)N3CCc4ccccc4C3)ccc21	.	-33%[59 µM]	-21%	21%	.	.
COc1ccc(OC)c2sc(N(CCCN(C)C)C(=O)c3ccc(S(=O)(=O)N4CCc5ccccc5C4)cc3)nc12	.	8.9µM*	.	.	-12%	.
COc1cc(NC(=O)C2CCN(S(=O)(=O)c3cccs3)CC2)c(C(=O)O)cc1OC	-11	.	.	.	.	0
CC1CCCCN1CCCNC(=O)c1c(O)nc2ccccn2c1=O (centres undefined)	4	?	-11%	20%	-17%	4
O=C(O)c1cccc(S(=O)(=O)NNc2ccccc2C(F)(F)F)c1	3	1.4µM*	7.9µM*	-16%	50µM*	2
CCCN(CC(=O)Nc1ccccc1OC)C(=O)c1cc(-c2cccs2)nn1-c1ccccc1	-14	45µM*	-15%	29%	-3%	-1
CCCCOc1ccc(S(=O)(=O)Nc2ccc(-c3ccc(N4CCC(C)CC4)nn3)cc2)cc1	.	-23%[59 µM]	-22%	7%[57 µM]	-13%	.
Cc1cccc(Oc2cc(NC(=O)Cn3cnc([N+](=O)[O-])n3)cc([N+](=O)[O-])c2)c1	-20	14µM*	?	-18%	?	-27
Cc1cc(/C=C\c2nc(O)c([N+](=O)[O-])c(=O)[nH]2)c(C)n1-c1ccccc1	0	50µM*	56µM*	?	45µM*	4
N=C1S/C(=C\c2ccc(-c3cccc(Cl)c3)o2)C(=O)N1c1nccs1	-18	3.5µM*	?	-15%	-31%	-1
CC(C)CC(=O)Nc1ccc(C(=O)OCc2cc(=O)n3nc(C(C)C)sc3n2)cc1	.	10%[59 µM]	-17%	24%	-9%	.
CN1CCN2c3ccccc3CC3(C(=O)OC(C)(C)OC3=O)C2C1 (centres undefined)	.	.	5%[57.1 µM]	21%[57 µM]	.	.
COc1ccc(-c2n[nH]c3c2cnc2cc(OC)c(OC)cc23)cc1	.	5%[12.7 µM]	10%	22%	-26%	.
Cc1cc(Cl)ccc1Nc1ncnc2onc(C)c12	.	3%[59 µM]	4%	30%	14%[57.1 µM]	.
CCCCSc1nc(-c2ccc(OC)cc2)ccc1C#N	.	86%[59 µM]	217%	239%	190%	.
O=C1Nc2ccc(Br)cc2C1Cc1ccccc1F (centres undefined)	0	.	-12%	44%	1%	5
Cc1ccc(C(=O)N2CCN(c3ccc([N+](=O)[O-])cc3-n3cccc3)CC2)cc1	-27	28µM*	?	?	?	-5
CCOC(=O)CNC(=O)c1ccc(-c2nn(C)c(=O)c3ccccc23)cc1	.	-4%[59 µM]	0%	43%	3%[57.1 µM]	.
Cn1cc(S(=O)(=O)c2ccccc2)c(=O)c2cc(F)c(N3CCCCCC3)cc21	.	-14%[59 µM]	4%	22%	2%	.
Cc1c(NC(=O)C(=O)/C=C(/O)c2ccccc2)c(=O)n(-c2ccccc2)n1C	0	8.9µM*	20µM*	14%	50µM*	-3
SMILES	Six1-Eya2 blk	G9a block	JMJD2A Tudor	HP1b chromo inh	BAZ2B block	CtBP-E1A blk
COc1ccccc1CNc1ccc(CNc2ncn[nH]2)cc1	6	-45%	?	20%	?	-15
Cc1ccc(CN2C(=O)C[C@@H](NS(=O)(=O)c3ccc4ccccc4c3)C/C=C\C2c2ccc(C)cc2)cc1 (some centres undefined)	.	6.3µM*	.	.	.	.
CCCCCCCn1c(=N)n(CC(O)c2ccco2)c2ccccc21 (centres undefined)	-6	79µM*	-31%	14%	-34%	3
COc1cccc(-c2nn(-c3ccccc3)cc2C(=O)NCC(=O)O)c1	4	50µM*	-7%	38%	10%	1
COC(C(=O)N/N=C(\C)CC(=O)Nc1ccc(Cl)cc1C)c1ccccc1 (centres undefined)	-5	-14%	-13%	33%	-3%	-13
CS(=O)(=O)Oc1ccc(Br)c2cccnc12	2	14%[0.501 µM]	-1%	29%	3%	.
O=C(N/N=C/c1cc([N+](=O)[O-])ccc1O)c1cccc2cc[nH]c12	-70*	24%	?	45%	-1%	-93*
Cc1ccc(-c2nc3cnccn3c2Nc2ccc3c(c2)OCO3)cc1	?	40µM*	50µM*	?	40µM*	-1
CCOc1ccc(N2CC(C(=O)Nc3ccc(OC)c(S(=O)(=O)N4CCCCC4)c3)CC2=O)cc1 (centres undefined)	-8	79µM*	-30%	0%	-36%	3
Cc1ccc(NC2=C(Cl)C(=O)OC2NC(=O)c2ccccc2)cc1 (centres undefined)	-2	26%[59 µM]	-8%[57.1 µM]	15%	-5%	3
COc1ccccc1/C=C/C(=O)c1ccccc1	2	6%[0.501 µM]	67%	70%	3%	.
S=C(Nc1ccc(CN2CCCCC2)cc1)Nc1cccc(Cl)c1Cl	-4	40µM*	?	22%	-25%	-4
CCOC(=O)N/N=C(C)/C=C/c1ccccc1	1	19%[59 µM]	-6%	29%	0%	8
CSC1=NSC2=NC(=O)/C(=C/c3coc4ccccc4c3=O)C(=N)N12	-27	?	-32%	58%	-31%	-25
Cc1ccc(NC(=O)c2oc3ccc(S(=O)(=O)N4CCCCC4)cc3c2C)c(C)c1	.	?	-26%	47%	24%	.

Source: PubChem (National Center for Advancing Translational Sciences (NCATS))
